Only some compounds are listed: those with a hit (about 7.5% of all), similar ones and a draw of the others.
ELG1 genotoxic – genotoxicity induction in ELG1-luciferase HEK293T cells | HEK293T ELG1-luciferase reporter, luminescence, 16 h | Potency, µM (doses to about 46 µM), for inactives: at the top dose activity change, positive = activation, usual class: activators | 330,000 compounds, 1.3% hits; also: % of control where 0% means no effect; nearly all actives have a fitted effect of over 60% in size
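HEK293T cells expressing luciferase-tagged ELG1 were treated with compound or DMSO for 16 hr at 37°C. Luciferase activity was then read after 30 min with ONE-Glo at room temperature; rising signal flags genetic stress.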
FLuc counter – inhibits or activates purified firefly luciferase, miR-21 counter-screen; purified FLuc, Km substrates, luminescence inhibition; Potency, µM (top dose mostly 57.5 µM), for inactives: at the top dose activity change, negative = inhibition, usual class: inhibitors; 360,000 compounds, 6.9% hits;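 also: plate controls were vehicle for no effect and reference inhibitor for full effect; nearly all actives have a fitted effect of over 55% in size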
Target sequence (P08659 whole entry, looked up): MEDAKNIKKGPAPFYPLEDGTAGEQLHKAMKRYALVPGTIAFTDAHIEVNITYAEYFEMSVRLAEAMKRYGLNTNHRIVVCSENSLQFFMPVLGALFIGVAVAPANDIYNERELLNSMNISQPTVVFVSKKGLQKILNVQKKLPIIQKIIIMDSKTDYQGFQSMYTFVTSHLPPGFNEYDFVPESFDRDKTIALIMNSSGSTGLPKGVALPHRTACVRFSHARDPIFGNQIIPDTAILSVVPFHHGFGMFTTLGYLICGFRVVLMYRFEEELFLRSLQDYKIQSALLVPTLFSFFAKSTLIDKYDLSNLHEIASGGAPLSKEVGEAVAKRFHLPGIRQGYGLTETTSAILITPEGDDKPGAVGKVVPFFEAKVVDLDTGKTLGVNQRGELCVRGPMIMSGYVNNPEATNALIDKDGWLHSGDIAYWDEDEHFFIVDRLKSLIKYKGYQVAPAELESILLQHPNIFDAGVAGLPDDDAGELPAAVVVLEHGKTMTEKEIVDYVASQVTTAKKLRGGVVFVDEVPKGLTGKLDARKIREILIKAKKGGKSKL
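Purified P. pyralis luciferase (10nM final) with 10uM D-luciferin and 10uM ATP (Km levels) in 50mM Tris acetate pH 7.5, 10mM Mg acetate, 0.01% Tween-20, 0.05% BSA; qHTS 6-point titration, ~60 µM downward; luminescence read.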
Luc counter – Kinase-Glo luciferase inhibition (counter-screen); Q27757; Kinase-Glo luciferase, ATP luminescence, 8 min; Potency, µM (series often up to 38.3 µM), for inactives: at the top dose activity change, negative = inhibition, hits mostly inhibitors; 200,000 compounds, 0.28% hits; also: % is scaled to controls: 0 for no effect and ±100 for the full control effect; nearly all actives have a fitted effect of over 60% in size
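Light output from Kinase-Glo luciferase with luciferin and 10 uM ATP in 50 mM imidazole pH 7.2, KCl, MgCl2, Tween 20, BSA; compound pin-delivered, 8-min ambient incubation, then luminescence read.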
NPC1 prom act – activates the NPC1 promoter; 320,000 compounds, 2.4% hits; Huh7 NPC1 promoter luciferase reporter, 24 h; Potency, µM (doses to about 9.22 µM), without a hit: at the highest dose activation, actives largely listed as activators; also: % of control where 0% means no effect; nearly all actives have a fitted effect of over 60% in size
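Huh7 cells stably carrying NPC1 promoter–luciferase, plated in Opti-MEM with 10% FBS for 2 h, were exposed to compound in DMSO for 24 h at 37 °C; luciferase reagent was added for 10 min and luminescence read.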
Rab9 promoter act – activators of Rab9 promoter; AID 485297; Potency, µM (titrated, usually from 9.22 µM), without a hit: top-dose activation, negative = inhibition, usual class: activators; Huh7 Rab9 promoter-luciferase reporter, luminescence, 24 h; 320,000 compounds, 2.8% hits; also: % of control where 0% means no effect; nearly all actives have a fitted effect of over 60% in size
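Luciferase signal after 10 min detection reagent at ambient indicates Rab9 promoter upregulation; stably transfected Huh7 cells were treated 24 h with compound in DMSO at 37 °C, 5% CO2.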
SMN2 splice enh – enhancers of SMN2 splice variant expression; Potency, µM (top dose mostly 46.1 µM), for the others: at the top dose activity change, positive = activation, most hits filed as activators; AID 1458; 210,000 compounds, 2.8% hits; HEK293 SMN2-luciferase splicing reporter, luminescence, 30-36 h; also: % of control where 0% means no effect; nearly all actives have a fitted effect of over 55% in size
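HEK293 cells carry an SMN2 minigene-luciferase reporter in which exon 7 inclusion puts luciferase in frame. Cells were seeded at 2000 cells/well, attached for 10-12 hours, then exposed to compounds for 30-36 hours at 37C before ONE-Glo luminescence.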
Active calls of the source: *; ? = inconclusive; . = not tested or not shown. Calls follow the shape of the dose curve; as a rule, active = well fitted curve in the direction sought with a large enough effect; inconclusive = small, poorly fitted or top-dose-only effect, or another doubt; inactive = no such curve, though single readings can be large; an effect the other way counts as inactive or inconclusive. Potency is read from the fitted curve at half-maximal effect.

SMILES	ELG1 genotoxic	FLuc counter	Luc counter	NPC1 prom act	Rab9 promoter act	SMN2 splice enh
CN1CCN(NC(=O)c2ccc(Br)s2)CC1	-3%	-2%	.	-2%	-4%	.
CCC(=O)CN(Cc1cc(OC)ccc1OC)S(=O)(=O)c1ccccc1Br	-1%	.	.	.	.	.
O=C1OC(c2ccc(F)cc2)=N/C1=C\C=C/c1ccccc1	-1%	?	.	-2%	-3%	.
Fc1ccc(-c2csc(N3CCSCC3)n2)cc1	0%	17µM*	5%	6%	21%	-11%
COC(=O)N/N=C/c1cc(C)n(-c2ccc(Br)cc2)c1C	2%	?	.	1%	16%	.
COc1ccc(CCNC(=O)c2nnn(-c3ccc4c(c3)OCCO4)c2N)cc1OC	10%	19µM*	3%	13%	-5%	.
CC(=O)Nc1ccc(NC(=O)c2ccc(NS(=O)(=O)c3cccc4cccnc34)cc2)cc1	1%	2%	.	-2%	2%	.
Cc1cc(C)c2c(N)c(C(=O)Nc3ccc([N+](=O)[O-])cc3)sc2n1	?	-3%	.	0.5µM*	0.79µM*	.
c1ccc(Nc2nnc(-c3cccnc3)s2)cc1	?	1.7µM*	.	1µM*	0.4µM*	.
COc1ccc(NS(=O)(=O)c2cccc(C(=O)O)c2)cc1S(=O)(=O)N1CCCCC1	0%	.	.	.	.	.
Cc1cc(C(=O)CSc2nnc(Nc3ccccc3F)s2)c(C)n1CC1CCCO1 (stereo not given)	-6%	15µM*	13%	-3%	-2%	-9%
CCCCNC(=O)CNC(=S)N(Cc1ccccc1F)C1CCCCC1	-3%	-7%	-1%	-4%	-1%	-5%
Cc1cc(C(=O)COC(=O)c2ccc3c(c2)NC(=O)CS3)c(C)n1CC1CCCO1 (stereo not given)	-1%	15µM*	2%	-5%	-4%	-13%
Cc1cc(C)c(NC(=O)CCN2CCCCC2)c(C)c1	.	0%	.	.	.	10%
CC(=O)c1cccc(NC(=S)NC(=O)c2cccc(C)c2)c1	?	4.3µM*	-3%	?	3.2µM*	16µM*
O=c1/c(=C/c2ccco2)sc2nc(-c3ccccc3Br)nn12	4%	6.7µM*	-12%	9%	5%	-4%
COc1ccc(NC(=O)c2csc(Cc3ccccc3)n2)cc1	?	6.7µM*	16%	26%	?	-15%
Cc1ccc2nc(-c3cccnc3)oc2c1	?	8.5µM*	-7%	?	1.3µM*	?
C/C(=N\Nc1nc2ccccc2[nH]1)c1ccccn1	2.5µM*	0.85µM*	.	?	29%	.
CC(=O)c1cc(C(=O)Nc2cc(C)cc(C)c2)c2ccccn12	.	-27%	.	.	.	2%
COCCCNc1oc(/C=C/c2cc(OC)c(OC)c(OC)c2)nc1C#N	.	-1%	.	.	.	?
Cc1nc(SCc2ccccc2F)c2cnn(-c3ccccc3)c2n1	9%	?	-4%	7%	?	35µM*
CC1=NN(c2ccccc2)C(=O)/C1=C\c1cc(C)n(-c2cccnc2)c1C	9%	2.7µM*	.	-5%	-7%	.
NC(=Nc1ccccc1)NC(=O)c1nc(Cl)c(N)nc1N	.	.	-11%	?	?	14µM*
Cc1cccc2c(=O)cc(CSc3ccccc3NC(=O)c3cccc(F)c3)[nH]c12	.	1%	.	.	.	.
Cc1nc(-c2ccc(NC(=O)/C=C\C(=O)O)cc2)cs1	11%	9.5µM*	-2%	0%	1%	14%
O=C(Cc1ccccc1)NNC(=O)Nc1ccccc1	-2%	17µM*	0%	-2%	2%	.
O=C(NC1CCCCC1)c1cc2nc3c(c(C(F)(F)F)n2n1)CCCC3	?	24µM*	0%	?	3.5µM*	35µM*
O=C(COC(=O)c1ncc(Cl)c(Cl)c1Cl)c1ccc(Cl)s1	1%	12µM*	-3%	10%	4%	17%
CCOC(=O)c1cc(-c2ccccc2)sc1NC(=O)c1ccc(OC)cc1	-1%	?	1%	1%	0%	-22%
